In PubChem BioAssay:
“And” between values parts separate entries of the source, which are not always exact repeats. Identical values can stand only once. Results filed as inconclusive are left out. The source made the active and inactive calls.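 How the source made its calls, unless noted: active means normalized viability below 100% at a tested concentration; inactive means the rest.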

Tests used:
[1] = growth inhibition of DIPG glioma cells, dose response, cell-based, SU-DIPG-XVII, MIPE5.0, CellTiter-Glo, qHTS (AID 1347060; cut-off not given, nearly all actives have AC50 up to about 26 µM;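 on AC50: cells exposed to compound for 48 hours before viability readout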); settings: SU-DIPG-XVII viability, CellTiter-Glo ATP luminescence
[2] = growth inhibition of DIPG glioma cells, dose response, cell-based, SU-DIPG-XIII, MIPE4.0, CellTiter-Glo, qHTS (AID 1347061; cut-off not given, nearly all actives have AC50 up to about 37 µM;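 further: cells exposed to compound for 48 hours before readout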); settings: SU-DIPG-XIII viability, CellTiter-Glo ATP luminescence
[3] = growth inhibition of DIPG glioma cells, dose response, cell-based, JHH-DIPG-1, MIPE4.0, CellTiter-Glo, qHTS (AID 1347062; cut-off not given, nearly all actives have AC50 up to about 27 µM;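 on AC50: cells exposed to compound for two days before readout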); settings: JHH-DIPG-1 viability, CellTiter-Glo ATP luminescence
[4] = growth inhibition of DIPG glioma cells, dose response, cell-based, SU-DIPG-IV, MIPE4.0, CellTiter-Glo, qHTS (AID 1347063; cut-off not given, nearly all actives have AC50 up to about 30 µM;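 further: compound exposure lasted 48 hours before the viability readout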); settings: SU-DIPG-IV viability, CellTiter-Glo ATP luminescence
[5] = growth inhibition of DIPG glioma cells, dose response, cell-based, SU-DIPG-XIII, MIPE5.0, CellTiter-Glo, qHTS (AID 1347064; cut-off not given, nearly all actives have AC50 up to about 23 µM;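 on AC50: cells exposed to compound for 48 hours before the viability read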); settings: SU-DIPG-XIII viability, CellTiter-Glo ATP luminescence
[6] = viability loss in pontine glioma line – cell-based, SU-DIPG-XXV, MIPE5.0, CellTiter-Glo, qHTS, dose response (AID 1347065; cut-off not given, nearly all actives have AC50 up to about 26 µM;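 further: cells exposed to compound for 48 hours before ATP readout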); settings: CellTiter-Glo ATP luminescence
[7] = JHH-DIPG-1 glioma cell viability, MIPE5.0 library, CellTiter-Glo luminescence, qHTS (AID 1347067; cut-off not given, nearly all actives have AC50 up to about 26 µM;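 further: cells exposed to compound for 48 hours before readout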); settings: JHH-DIPG-1 glioma viability, CellTiter-Glo ATP luminescence
[8] = SU-DIPG-XXV glioma cell viability, MIPE5.0 library, qHTS (AID 1347068; cut-off not given, nearly all actives have IC50 up to about 30 µM;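 on IC50: cells exposed to compound for 48 hours before viability readout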)
[9] = sensitizers of A549 cells to miR-34 induction, primary screen, imaging, A549 dox-inducible miR-34, nuclei and caspase counts (AID 1347080;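 active means compounds whose cell count with miR-34 switched on is under 0.7 times the count with it off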); settings: A549 miR-34 inducible, Hoechst nuclei count, 48 h
[10] = survival rescue of mitochondrial mutant cells in low glucose, primary screen, MELAS cybrids, Rieske KO mouse fibroblasts, CellTiter-Glo (AID 1508586;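 active means mean z-score across replicates of 1.96 or higher in either the MELAS or the Rieske mutant cell line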;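 further: z relative to plate mean and SD of compound and empty wells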)
[11] = SU-DIPG-VI glioma cell viability, MIPE4.0 library, CellTiter-Glo luminescence, qHTS (AID 1347066; cut-off not given, nearly all actives have AC50 up to about 30 µM;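 further: cells exposed to compound for 48 hours before readout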); settings: CellTiter-Glo ATP luminescence
[12] = modifiers of HSF1 nuclear foci, imaging, Selleck Cancer Library (AID 1347162; in the data active means plate-normalised HSF1 focus index below about 0.46); settings: human cells, at 10 µM; SSMD: measured here: HSF1 foci SSMD mean; cell count: measured here: cell number; plate-normalised HSF1 focus index: stronger effect = lower value
[13] = ovarian cancer cell viability with rucaparib, profiling panel, oncology-focused library, rucaparib conditional (AID 1508598); settings: patient-derived ovarian cancer cells, CellTiter-Glo viability, 144 h, stronger effect = lower value
[14] = stronger effect = lower value, cell number ratio, induced over uninduced
[15] = measured here: relative caspase fold change +Dox/-Dox
[16] = measured here: total cells with miR-34 induction, stronger effect = lower value
[17] = measured here: total cells without miR-34 induction
[18] = MELAS cybrid survival, CellTiter-Glo 48 h, stronger effect = higher value
[19] = Rieske KO mouse fibroblast survival, CellTiter-Glo 72 h

O=C1c2cccc(O)c2C(=O)c2c(O)cc(CO)cc21
outcome [1]: inactive
outcome [2]: inactive
outcome [3]: inactive
outcome [4]: inactive
outcome [5]: inactive
outcome [6]: inactive
outcome [7]: inactive
outcome [8]: inactive
fold change [9, 14]: 0.954 (inactive)
fold change [9, 15]: 0.691
cell count [9, 16]: 7900
cell count [9, 17]: 8280
z-score [10, 18]: -0.27 (inactive)
z-score [10, 19]: 0.836

O=C1NC(=O)/C(=C\c2ccc(-c3ccc(F)cc3)o2)S1
outcome [1]: inactive
outcome [2]: inactive
outcome [3]: inactive
outcome [4]: inactive
outcome [5]: inactive
outcome [11]: inactive
outcome [8]: inactive

CC(C)c1noc(N2CCC(COc3ccc(-c4ccc(S(C)(=O)=O)cc4)nc3)CC2)n1
outcome [1]: inactive
outcome [2]: inactive
outcome [3]: inactive
outcome [4]: inactive
outcome [5]: inactive
outcome [11]: inactive
outcome [7]: inactive
outcome [8]: inactive
fold change [9, 14]: 0.733 (inactive)
fold change [9, 15]: 1.55
cell count [9, 16]: 5110
cell count [9, 17]: 6980
z-score [10, 18]: -0.22 (inactive)
z-score [10, 19]: 0.941

Cc1nc(N)ncc1-c1nc(N2CCOCC2)c2sc(C(C)(C)O)cc2n1
AC50 [1]: 1.66 µM (active)
AC50 [2]: 7.43 µM (active)
AC50 [3]: 1.32 µM (active)
AC50 [4]: 0.332 µM (active)
AC50 [5]: 3.32 µM (active)
AC50 [6]: 1.05 µM (active)
IC50 [8]: 4.68 µM (active)

COc1nccc(-c2c(-c3ccc(F)cc3)ncn2C2CCNCC2)n1
outcome [1]: inactive
outcome [2]: inactive
outcome [3]: inactive
outcome [4]: inactive
outcome [5]: inactive
outcome [6]: inactive
outcome [7]: inactive
outcome [8]: inactive

CNC(=O)c1ccc(C)c(-n2c(C)cc(OCc3ccc(F)cc3F)c(Br)c2=O)c1
outcome [1]: inactive
outcome [2]: inactive
outcome [3]: inactive
outcome [4]: inactive
outcome [5]: inactive
outcome [8]: inactive
fold change [9, 14]: 0.88 (inactive)
fold change [9, 15]: 0.999
cell count [9, 16]: 7360
cell count [9, 17]: 8370
SSMD [12]: 3.49
cell count [12]: 7630
plate-normalised HSF1 focus index [12]: 1.22 (inactive)
z-score [10, 18]: -0.398 (inactive)
z-score [10, 19]: -1.25
viability ([13]; at 0.000305 µM, OCI-C5x cells, with rucaparib 10 µM, 100% = cells with rucaparib alone): 104% (inactive)
viability ([13]; at 0.000305 µM, OCI-C5x cells, without rucaparib): 124% (inactive)
viability ([13]; at 0.000305 µM, OCI-P5x cells, with rucaparib 20 µM, 100% = cells with rucaparib alone): 115% (inactive)
viability ([13]; at 0.000305 µM, OCI-P5x cells, without rucaparib): 115% (inactive)
viability ([13]; at 0.00122 µM, OCI-C5x cells, with rucaparib 10 µM, 100% = cells with rucaparib alone): 110% (inactive)
viability ([13]; at 0.00122 µM, OCI-C5x cells, without rucaparib): 124% (inactive)
viability ([13]; at 0.00122 µM, OCI-P5x cells, with rucaparib 20 µM, 100% = cells with rucaparib alone): 107% (inactive)
viability ([13]; at 0.00122 µM, OCI-P5x cells, without rucaparib): 105% (inactive)
viability ([13]; at 0.00488 µM, OCI-C5x cells, with rucaparib 10 µM, 100% = cells with rucaparib alone): 105% (inactive)
viability ([13]; at 0.00488 µM, OCI-C5x cells, without rucaparib): 102% (inactive)
viability ([13]; at 0.00488 µM, OCI-P5x cells, with rucaparib 20 µM, 100% = cells with rucaparib alone): 112% (inactive)
viability ([13]; at 0.00488 µM, OCI-P5x cells, without rucaparib): 111% (inactive)
viability ([13]; at 0.0195 µM, OCI-C5x cells, with rucaparib 10 µM, 100% = cells with rucaparib alone): 97.8% (active)
viability ([13]; at 0.0195 µM, OCI-C5x cells, without rucaparib): 113% (inactive)
viability ([13]; at 0.0195 µM, OCI-P5x cells, with rucaparib 20 µM, 100% = cells with rucaparib alone): 114% (inactive)
viability ([13]; at 0.0195 µM, OCI-P5x cells, without rucaparib): 107% (inactive)
viability ([13]; at 0.0781 µM, OCI-C5x cells, with rucaparib 10 µM, 100% = cells with rucaparib alone): 101% (inactive)
viability ([13]; at 0.0781 µM, OCI-C5x cells, without rucaparib): 106% (inactive)
viability ([13]; at 0.0781 µM, OCI-P5x cells, with rucaparib 20 µM, 100% = cells with rucaparib alone): 108% (inactive)
viability ([13]; at 0.0781 µM, OCI-P5x cells, without rucaparib): 108% (inactive)
viability ([13]; at 0.313 µM, OCI-C5x cells, with rucaparib 10 µM, 100% = cells with rucaparib alone): 90.4% (active)
viability ([13]; at 0.313 µM, OCI-C5x cells, without rucaparib): 119% (inactive)
viability ([13]; at 0.313 µM, OCI-P5x cells, with rucaparib 20 µM, 100% = cells with rucaparib alone): 112% (inactive)
viability ([13]; at 0.313 µM, OCI-P5x cells, without rucaparib): 112% (inactive)
viability ([13]; at 1.25 µM, OCI-C5x cells, with rucaparib 10 µM, 100% = cells with rucaparib alone): 91.7% (active)
viability ([13]; at 1.25 µM, OCI-C5x cells, without rucaparib): 112% (inactive)
viability ([13]; at 1.25 µM, OCI-P5x cells, with rucaparib 20 µM, 100% = cells with rucaparib alone): 110% (inactive)
viability ([13]; at 1.25 µM, OCI-P5x cells, without rucaparib): 108% (inactive)
viability ([13]; at 5 µM, OCI-C5x cells, with rucaparib 10 µM, 100% = cells with rucaparib alone): 123% (inactive)
viability ([13]; at 5 µM, OCI-C5x cells, without rucaparib): 129% (inactive)
viability ([13]; at 5 µM, OCI-P5x cells, with rucaparib 20 µM, 100% = cells with rucaparib alone): 110% (inactive)
viability ([13]; at 5 µM, OCI-P5x cells, without rucaparib): 105% (inactive)

N[C@@]1(C(=O)O)CS(=O)(=O)[C@H]2[C@H](C(=O)O)[C@H]21
outcome [1]: inactive
outcome [2]: inactive
outcome [3]: inactive
outcome [4]: inactive
outcome [5]: inactive
outcome [11]: inactive
outcome [7]: inactive
outcome [8]: inactive

COc1ccccc1N1CCN(CCN(C(=O)C2CCCCC2)c2ccccn2)CC1
outcome [1]: inactive
outcome [2]: inactive
outcome [3]: inactive
outcome [4]: inactive
outcome [5]: inactive
outcome [11]: inactive
outcome [8]: inactive
fold change [9, 14]: 0.953 (inactive) and 0.872 (inactive)
fold change [9, 15]: 0.882 and 0.761
cell count [9, 16]: 8900 and 8750
cell count [9, 17]: 9340 and 10000
z-score [10, 18]: -0.378 (inactive)
z-score [10, 19]: 0.432

CC(C)c1cc(C(=O)N2Cc3ccc(CN4CCN(C)CC4)cc3C2)c(O)cc1O
AC50 [1]: 0.468 µM (active)
AC50 [2]: 1.18 µM (active)
AC50 [3]: 0.296 µM (active)
AC50 [4]: 0.526 µM (active)
AC50 [5]: 0.742 µM (active)
AC50 [6]: 0.525 µM (active)
AC50 [7]: 0.661 µM (active)
IC50 [8]: 1.48 µM (active)
fold change [9, 14]: 0.888 (inactive)
fold change [9, 15]: 0.921
cell count [9, 16]: 1780
cell count [9, 17]: 2010
z-score [10, 18]: 2.68 (active)
z-score [10, 19]: -0.499
